HT1080NT lethal – kills 2HG-producing HT-1080-NT fibrosarcoma cells; HT-1080-NT fibrosarcoma viability, CellTiter-Glo ATP luminescence, 48 h; Potency, µM (highest dose often 46.1 µM), without a hit: top-dose activity, negative = less viability, actives largely listed as cytotoxic; 360,000 compounds, 1.6% hits; AID 686970;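 also: NT is the 2HG producing partner of a matched IDH1 knockdown line; 0% = DMSO-treated cells and -100% = media-only wells without cells; nearly all actives have a fitted effect of over 55% in size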
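Read-out is CellTiter-Glo luminescence after 10 minutes at room temperature, following 48 hours' compound treatment of HT-1080-NT cells (750 cells/well, RPMI, 5% FBS, 37 degrees C).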
TDP1 cell noCPT – qHTS for Inhibitors of human tyrosyl-DNA phosphodiesterase 1 (TDP1): qHTS in cells in absence of CPT; DT40 Tdp1-/- hTDP1 cells, no CPT, ATP luminescence, 48 h; Potency, µM (series often up to 46.2 µM), inactives show at the highest dose activity change, negative = growth inhibition, hits mostly inhibitors; AID 686978, 2013; 420,000 compounds, 15% hits; also: nearly all actives have a fitted effect of over 55% in size
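Luminescent ATP content (CellTiter-Glo) served as the growth readout. Knockout chicken DT40 cells expressing human TDP1 were exposed to compounds without camptothecin for a minimum 48 hr at 37 °C.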
HT1080 IDH1KD tx – kills HT-1080 cells with IDH1 knockdown. HT-1080 IDH1 knockdown viability, ATP luminescence, 48 h. Potency, µM (doses to about 46.1 µM), for inactives: at the highest dose activity, negative = toxicity, actives largely listed as cytotoxic. 360,000 compounds, 2% hits. AID 686971;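 also: 0% = DMSO wells and -100% = cell-free medium wells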
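Luminescent ATP read-out (CellTiter-Glo, 10 min at room temperature) after 48 h compound exposure at 37 °C gave viability of IDH1-knockdown HT-1080 cells. Activity was normalised to DMSO and cell-free wells, then fitted as concentration-response curves.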
KB-3-1 cytotox – kills parental KB-3-1 adenocarcinoma cells; KB-3-1 viability, CellTiter-Glo ATP luminescence, 72 h; Potency, µM (titrated, usually from 46.1 µM), actives largely listed as cytotoxic; 400,000 compounds, 1.4% hits; AID 1347075; also: nearly all actives have a fitted effect of over 60% in size
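Screening of KB-3-1 cells (DMEM, 10% FBS, phenol-red free) ran from lowest to highest compound concentration; after 72 h at 37 °C viability was read luminescently and curves fitted.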
KB-V1 cytotox – KB-V1 MDR subline cytotoxicity; KB-V1 MDR cells viability, CellTiter-Glo, 72 h; Potency, µM (top dose mostly 46.1 µM), actives largely listed as cytotoxic; 400,000 compounds, 3.4% hits; also: nearly all actives have a fitted effect of over 60% in size
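qHTS viability screen in drug-selected KB-V1 MDR cells: 72 h compound treatment at 37 degrees C, ATP luminescence end point.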
TDP1 cell CPT – DT40-hTDP1 cell growth loss with CPT; chicken DT40 Tdp1-/-;hTDP1 cells + 20 nM CPT, ATP luminescence, 48 h; Potency, µM (titrated, usually from 46.2 µM), for inactives: top-dose activity change, negative = growth inhibition, usual class: inhibitors; 420,000 compounds, 12% hits; also: nearly all actives have a fitted effect of over 55% in size
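Cell growth measured by CellTiter-Glo luminescence after a minimum 48 h, 37 C compound exposure with 20 nM CPT in Tdp1-knockout DT40 cells stably expressing hTDP1, seeded 400/well; qHTS titration format.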
Numbers without * were called inactive; ! = a repeat was not active; [ ] = dose if it differs, or a comment. Rows were chosen to be rich in hits. Some 19% of all compounds tested hit in one or more screens of this group. Calls follow the shape of the dose curve; as a rule, active = well fitted curve in the direction sought with a large enough effect; inconclusive = small, poorly fitted or top-dose-only effect, or another doubt; inactive = no such curve, though single readings can be large; an effect the other way counts as inactive or inconclusive. Unless noted, % is scaled to controls: 0 for no effect and ±100 for the full control effect; potency is read from the fitted curve at half-maximal effect.

What do the screens show for `CS(=O)(=O)N1CCCCC1c1cc(C(=O)NCc2ccc(F)cc2)no1` (stereo unspecified)?
HT1080NT lethal: inconclusive; TDP1 cell noCPT: -26.2%; HT1080 IDH1KD tx: 9.5%; KB-3-1 cytotox: inactive; KB-V1 cytotox: inactive; TDP1 cell CPT: -28.8%

What do the screens show for `COc1ccc(S(=O)(=O)Oc2ccc3ccccc3c2)cc1`?
HT1080NT lethal: -21.4%; TDP1 cell noCPT: 29.1µM*; HT1080 IDH1KD tx: -6.4%; KB-3-1 cytotox: inconclusive; KB-V1 cytotox: 16.4µM*; TDP1 cell CPT: 16.4µM*

What do the screens show for `O=C(NCC(F)(F)F)c1ccc2sc([C@@H]3O[C@H](CO)[C@H](O)[C@H](O)[C@H]3O)nc2c1`?
HT1080NT lethal: 11.5%; TDP1 cell noCPT: -1.3%; HT1080 IDH1KD tx: 22.6%; KB-3-1 cytotox: inactive; KB-V1 cytotox: inactive; TDP1 cell CPT: -1.4%

What do the screens show for `CCc1ccc(S(=O)(=O)c2nnn3c2nc(Nc2ccc(C)c(Cl)c2)c2sccc23)cc1`?
TDP1 cell noCPT: -16.9%; KB-3-1 cytotox: inactive; KB-V1 cytotox: inactive; TDP1 cell CPT: inconclusive

Results for CC(C)(C)c1ccc(CN2N=C(/C=C/c3ccccc3)CCC2=O)cc1 ?
HT1080NT lethal: inconclusive; TDP1 cell noCPT: 1.8%; HT1080 IDH1KD tx: inconclusive; KB-3-1 cytotox: inactive; KB-V1 cytotox: inactive; TDP1 cell CPT: 9.2%

What do the screens show for `O=C(Nc1ccc(Br)cc1F)c1ccc2nc(CCc3ccccc3)oc2c1`?
TDP1 cell noCPT: 11.6µM*; KB-3-1 cytotox: inactive; KB-V1 cytotox: inactive; TDP1 cell CPT: 7.31µM*

What do the screens show for `Cc1ccc(-n2ccnc(SCC(=O)NC3CCCCC3)c2=O)cc1F`?
HT1080NT lethal: -3.8%; TDP1 cell noCPT: inconclusive; HT1080 IDH1KD tx: -1.8%; KB-3-1 cytotox: inactive; KB-V1 cytotox: inactive; TDP1 cell CPT: inconclusive

How did CC1CCCCC1NC(=S)Nc1cccc(S(=O)(=O)N(C)C)c1 (stereo unspecified) do in these assays?
HT1080NT lethal: -14.8%; TDP1 cell noCPT: inconclusive; HT1080 IDH1KD tx: -11.4%; KB-3-1 cytotox: inactive; KB-V1 cytotox: inconclusive; TDP1 cell CPT: inconclusive

How did COc1ccc(N2CCN(C(=O)c3cc4c(s3)CCCCC4)CC2)cc1 do in these assays?
HT1080NT lethal: 12.4%[9.24 µM]; TDP1 cell noCPT: inconclusive; HT1080 IDH1KD tx: -6.7%; KB-3-1 cytotox: inactive; KB-V1 cytotox: inactive; TDP1 cell CPT: 20.6µM*

What do the screens show for `O=S(=O)(c1ccccc1)c1nc(Nc2ccccc2N2CCOCC2)sc1Cl`?
HT1080NT lethal: inconclusive; TDP1 cell noCPT: inconclusive; HT1080 IDH1KD tx: -24.5%; KB-3-1 cytotox: inactive; KB-V1 cytotox: 20.6µM*; TDP1 cell CPT: inconclusive

Results for CCOC(=O)c1c(CN2CCCCC2C)oc2ccc(OC)cc12 (stereo unspecified) ?
HT1080NT lethal: inconclusive; TDP1 cell noCPT: inconclusive; HT1080 IDH1KD tx: inconclusive; KB-3-1 cytotox: inconclusive; KB-V1 cytotox: inactive; TDP1 cell CPT: 20.6µM*

Results for CCOc1ccc(CCNC(=O)c2[nH]c3cc(OC)ccc3c2Sc2ccccc2)cc1OCC ?
TDP1 cell noCPT: -18.1%; KB-3-1 cytotox: inactive; KB-V1 cytotox: inactive; TDP1 cell CPT: inconclusive

What do the screens show for `Cc1ccc(-n2nc(C(=O)N3CCCCC3C)c(=O)n(C)c2=O)cc1` (stereo unspecified)?
TDP1 cell noCPT: -6.9%; KB-3-1 cytotox: inactive; KB-V1 cytotox: inactive; TDP1 cell CPT: -13.9%

Results for COC(=O)Cc1c(C)c2ccc(OCC(=O)N3CCCC3)c(C)c2oc1=O ?
HT1080NT lethal: 11.5%; TDP1 cell noCPT: -20.2%; HT1080 IDH1KD tx: -0.4%; TDP1 cell CPT: inconclusive

Results for COc1ccccc1-c1noc(CCCC(=O)NC2CCCCC2)n1 ?
HT1080NT lethal: 25.3%; TDP1 cell noCPT: -11.7%; HT1080 IDH1KD tx: 8.7%; KB-3-1 cytotox: inactive; KB-V1 cytotox: inactive; TDP1 cell CPT: -0.2%

Results for Cc1ccc(Cl)cc1Nc1nn2c(=O)c3ccc(C(=O)NC(C)c4ccccc4)cc3nc2s1 (stereo unspecified) ?
TDP1 cell noCPT: 3.26µM*; KB-3-1 cytotox: inconclusive; KB-V1 cytotox: inactive; TDP1 cell CPT: 6.51µM*

What do the screens show for `CC1(C(=O)Nc2nccs2)CCN1C(=O)CC(c1ccccc1)c1ccccc1` (stereo unspecified)?
HT1080NT lethal: 5.6%; TDP1 cell noCPT: 20.6µM*; HT1080 IDH1KD tx: 4.3%; KB-3-1 cytotox: inactive; KB-V1 cytotox: inconclusive; TDP1 cell CPT: 16.4µM*

What do the screens show for `O=C(COc1ccc2cc(Br)ccc2c1Br)N1CCOCC1`?
HT1080NT lethal: -27.5%; TDP1 cell noCPT: inconclusive; HT1080 IDH1KD tx: inconclusive; KB-3-1 cytotox: inconclusive; KB-V1 cytotox: inactive; TDP1 cell CPT: -53.0%

Results for O=C(O)c1ccc(/C=C/C(=O)c2ccc3c(c2)OCCCO3)cc1 ?
HT1080NT lethal: inconclusive; TDP1 cell noCPT: 23.1µM*; HT1080 IDH1KD tx: inconclusive; KB-3-1 cytotox: inconclusive; KB-V1 cytotox: inconclusive; TDP1 cell CPT: inconclusive

What do the screens show for `C=CC[C@@H]1/C=C(\C)C[C@H](C)C[C@H](OC)[C@H]2O[C@@](O)(C(=O)C(=O)N3CCCC[C@H]3C(=O)O[C@H](/C(C)=C/[C@@H]3CC[C@@H](O)[C@H](OC)C3)[C@H](C)[C@@H](O)CC1=O)[C@H](C)C[C@@H]2OC`?
TDP1 cell noCPT: 2.99µM*; TDP1 cell CPT: 3.35µM*

What do the screens show for `O=[N+]([O-])c1ccc(N/N=C2\CC3CC=CC23)c([N+](=O)[O-])c1` (stereo unspecified)?
HT1080NT lethal: -5.0%; TDP1 cell noCPT: 16.4µM*; HT1080 IDH1KD tx: -18.9%; KB-3-1 cytotox: inactive; KB-V1 cytotox: inconclusive; TDP1 cell CPT: 13µM*

Results for O=C(Nc1cccc(-c2ccc(N3CCOCC3)nn2)c1)c1ccccc1 ?
HT1080NT lethal: 8.9%; TDP1 cell noCPT: inconclusive; HT1080 IDH1KD tx: 0.5%; KB-3-1 cytotox: inactive; KB-V1 cytotox: inconclusive; TDP1 cell CPT: inconclusive

How did O=C(CCCN1CCC(O)(c2ccc(Cl)cc2)CC1)c1ccc(F)cc1 do in these assays?
HT1080NT lethal: 5.6%; TDP1 cell noCPT: 16.4µM*!; HT1080 IDH1KD tx: 13.4%; KB-3-1 cytotox: inactive; KB-V1 cytotox: inconclusive; TDP1 cell CPT: 26.6µM*!

How did O=C(N1CCOCC1)N1CCC(c2nc(-c3ccc(S(=O)(=O)N4CCOCC4)cc3)no2)CC1 do in these assays?
HT1080NT lethal: -4.0%; TDP1 cell noCPT: inconclusive; HT1080 IDH1KD tx: 5.4%; KB-3-1 cytotox: inactive; KB-V1 cytotox: inactive; TDP1 cell CPT: inconclusive
